# A selection: hits, their analogues and other compounds. The true share with any hit is near 2.4%.
# Cruzain inh noDet = qHTS Assay for Promiscuous and Specific Inhibitors of Cruzain (without detergent); Cruzipain (Trypanosoma cruzi), P25779; purified cruzain, Z-FR-AMC fluorescence, no detergent; Potency, µM, for the others: max response, negative = inhibition, actives largely listed as inhibitors; 200,000 compounds, 2.3% hits; AID 1476, 2009;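 note: plate controls were enzyme without inhibitor for no effect and buffer without enzyme for full effect; nearly all actives have a fitted effect of over 40% in size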
# Target sequence (P25779 123-467 limits assumed): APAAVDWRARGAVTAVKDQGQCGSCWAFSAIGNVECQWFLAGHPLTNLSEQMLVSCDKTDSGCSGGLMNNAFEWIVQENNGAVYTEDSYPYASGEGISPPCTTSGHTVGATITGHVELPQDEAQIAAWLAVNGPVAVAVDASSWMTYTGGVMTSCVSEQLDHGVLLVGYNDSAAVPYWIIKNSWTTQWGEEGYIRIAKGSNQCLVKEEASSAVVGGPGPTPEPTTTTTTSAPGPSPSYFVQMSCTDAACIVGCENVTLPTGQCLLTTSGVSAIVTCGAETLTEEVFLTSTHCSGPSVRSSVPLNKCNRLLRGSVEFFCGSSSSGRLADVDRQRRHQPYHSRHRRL
#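 Purified cruzain at 1.5 nM, pre-incubated 15 min with compound at room temperature in 100 mM sodium acetate pH 5.5, 5 mM DTT, 0.00005% Triton X-100. Reaction started with 2 uM Z-FR-AMC; AMC fluorescence increase over 60 s gives rate.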
# Cruzain Triton = qHTS Assay for Promiscuous and Specific Inhibitors of Cruzain (with detergent); Cruzipain (Trypanosoma cruzi), P25779; 200,000 compounds, 0.43% hits; AID 1478, 2009; Potency, µM, for inactives: max response, negative = inhibition, usual class: inhibitors; purified cruzain, Z-FR-AMC fluorescence, 0.01% Triton;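 note: plate controls were neutral wells for no effect and buffer without enzyme for full effect; nearly all actives have a fitted effect of over 40% in size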
#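 Cruzain (1.5 nM) preincubated 15 min at RT with compound in 100 mM sodium acetate pH 5.5, 5 mM DTT, 0.01% Triton X-100. Reaction started with 2 uM Z-FR-AMC; AMC fluorescence (ex 360/em 450 nm) change over 60 s gave rate.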
# Active calls of the source: *; ? = inconclusive. Calls come from the whole dose curve; as a rule, active = well fitted curve in the direction sought with a large enough effect; inconclusive = small, poorly fitted or top-dose-only effect, or another doubt; inactive = no such curve, though single readings can be large; an effect the other way counts as inactive or inconclusive. Potency is the fitted concentration of half-maximal effect.
SMILES,Cruzain inh noDet,Cruzain Triton
CCCCn1c2ccccc2c2nnc(SCC(=O)Nc3ccc(NC(C)=O)cc3)nc21,20µM*,?
O=Cc1c(Sc2ccccc2)nc2ccccn2c1=O,1%,-10%
Cc1ccc(O)c(C2=Nc3ccccc3N=C(c3ccco3)C2)c1,17%,0%
COc1ccc(CCNC(=O)Cn2nc(C)n3c(cc4occc43)c2=O)cc1OC,-12%,-1%
O=c1oc2cc(OCc3ccc(F)cc3F)ccc2cc1-c1ccc2ccccc2n1,13µM*,-2%
O=C(COc1cc(Cl)ccc1Cl)Nc1ccc2c(c1)CCC2,25µM*,-1%
O=C(CSc1ccccn1)c1ccc2c(c1)OCO2,-9%,-1%
C[C@H]1[C@H](O)[C@@H](C)C=CC=CC=CC=CC=CC=CC=C[C@H](O[C@@H]2O[C@@H](C)[C@H](O)[C@@H](N)[C@@H]2O)C[C@@H]2O[C@](O)(C[C@@H](O)C[C@@H](O)[C@@H](O)CC[C@@H](O)C[C@@H](O)CC(=O)O[C@H]1C)C[C@H](O)[C@H]2C(=O)O,8%,5%
Cc1ccc(OCCCn2c(CCNC(=O)C3CCCCC3)nc3ccccc32)c(C)c1,-3%,2.5µM*
CC(=O)N1CCCc2cc(S(=O)(=O)NCc3ccccc3Cl)ccc21,-10%,-3%
O=C(Nc1ccc(Cl)c(-c2nc3ccccc3o2)c1)c1ccc(-c2cccc([N+](=O)[O-])c2)o1,-27%,-3%
COc1cc(OC)cc(N2C(=O)N(CC(=O)c3ccc(F)cc3)c3ccccc3S2(=O)=O)c1,?,0%
Cc1cccc(-n2c(=O)c3c(c4cc(C)ccc4n3C)n(C)c2=O)c1,-3%,0%
COc1cccc(NC(=O)CSc2c(C)cnc3c2c(=O)n(C)c(=O)n3C)c1,-8%,-4%
Cc1ccc(Cn2c(C(=O)Nc3cccc(Cl)c3)cc3sccc32)cc1,25µM*,-5%
O=C(NC[C@@H](O)CO)c1c(I)c(C(=O)NC[C@@H](O)CO)c(I)c(N(CCO)C(=O)CO)c1I,5%,-3%
CCOC(=O)c1ccc(NC(=O)C(CC)Sc2nnc3c4ccccc4n(C)c3n2)cc1 (stereo not given),?,-2%
Nc1ccc(-c2nc3ccc(N)cc3o2)cc1,16µM*,20µM*
O=C(Nc1ncc(Cc2cccc(C(F)(F)F)c2)s1)c1ccc(-c2cccc([N+](=O)[O-])c2)o1,10µM*,-4%
CCOc1cc(/C=N/NC(N)=S)cc(Br)c1OCc1ccccc1C,1µM*,3.2µM*
c1ccc(-c2ccc(-c3csnn3)cc2)cc1,20µM*,4%
CC(C)(CO)Nc1nc(Nc2ccccc2)nc(Nc2ccccc2)n1,-2%,-14%
CN(C)CCN1CCc2ccccc21,-10%,-3%
O=C1C2CCCN2c2ccc(S(=O)(=O)N3CCOCC3)cc2N1Cc1cccc(C(F)(F)F)c1 (stereo not given),8%,-4%
CSc1ccc(CCNC(=O)Cn2ncc3c(=O)oc4ccccc4c32)cc1,-14%,0%
SMILES,Cruzain inh noDet,Cruzain Triton
CC1Cc2cc(S(=O)(=O)CCC(=O)NCc3ccccc3Cl)ccc2N1C(=O)C1CC1 (stereo not given),0%,-5%
COc1ccc(C(=O)c2c(N)c(-c3nc(-c4ccc5c(c4)OCO5)cs3)c3ccccn23)cc1,?,-4%
COc1ccc(NC(=O)N2CC[C@@]3(CCCN(C(=O)c4cnccn4)C3)C2)cc1,6%,1%
O=C(COC(=O)C1CCCCC1)Nc1ccc(N2CCCCC2)cc1,-5%,-16%
CN(C)c1ccc(CNC(=O)CN2C(=O)C3CCCCN3c3ccc(C(=O)N4CCCC4)cc32)cc1 (stereo not given),5%,-2%
COc1ccc(NCc2nnc3n2CCCCC3)c(OC)c1,-10%,1%
O=C(Cc1c[nH]c2ccccc12)Nc1nc2ccccc2[nH]1,25µM*,-26%
O=C(COC(=O)/C=C/c1cccc(C(F)(F)F)c1)Nc1cccc2ccccc12,?,3%
CCCOC(=O)c1c(NC(=O)C2c3ccccc3Oc3ccccc32)sc2c1CCC(C)C2 (stereo not given),20µM*,-2%
COc1cc2ccccc2c2cc([N+](=O)[O-])oc12,-6%,0%
O=C1CCNc2ccc(-c3ccccc3)cc21,20µM*,-5%
Cc1ccc(C)c(NC(=O)c2nnn(Cc3ccc(F)cc3Cl)c2N)c1,8%,-2%
COc1ccc(C2Nc3ccccc3C(=O)N2Cc2ccco2)cc1COc1ccc(F)cc1 (stereo not given),25µM*,-9%
COC(=O)c1cc(NC(=O)c2cc3sccc3n2Cc2ccc(Cl)cc2)cc(C(=O)OC)c1,7.9µM*,0%
CCc1cccc(CC)c1NC(=O)C1SC(=Nc2ccccc2C)C(c2nc3ccccc3s2)=C1N (stereo not given),6.3µM*,2%
N#CC(Cl)Cl,-11%,-6%
CCOc1ccc(C(=O)Nc2nnc(SCc3cc(=O)c4cc(C)ccc4[nH]3)s2)cc1,-4%,3%
CCOC(=O)Nc1ccc2c(c1)Nc1ccccc1S2,25µM*,-11%
CC(C)n1nc(C(=O)Nc2nnc(SCc3c(Cl)cccc3Cl)s2)c2ccccc2c1=O,13µM*,-1%
CCOc1ccc(CNC(=O)Cn2c(=O)c3cccn3c3ccc(F)cc32)cc1,-5%,-2%
CCCCN(CCCNC(=O)c1cc(Nc2ccc(OC)c(OC)c2)nc2ccccc12)c1ccccc1,-28%,-4%
COc1ccc(CCCc2nnc(SCC(=O)Nc3cccc(F)c3C)o2)cc1,3%,-4%
O=C(COC(=O)Cc1ccc(S(=O)(=O)N2CCCCC2)s1)Nc1ccc2c(c1)OCO2,10µM*,-10%
COc1ccc(COc2cc(-c3cccc(OC)c3)nc3ccc(NC(=O)c4ccccc4)cc23)cc1,7.9µM*,2%
COc1cccc(C2CC(=O)N3CN(C4CCCCC4)CSC3=C2C#N)c1 (stereo not given),10%,28µM*
SMILES,Cruzain inh noDet,Cruzain Triton
COCCn1c(C)cc(C2=NNC(=Nc3ccccc3F)SC2)c1C,-23%,-4%
COc1ccc(-c2cn3nc(SCC(=O)Nc4ccccc4F)ccc3n2)cc1,28%,-2%
C=CCn1c(-c2cccc(Cl)c2)n[nH]c1=S,12%,-6%
COc1ncnc2sc(-c3ccccc3)cc12,12%,-5%
Cc1ccc(S(=O)(=O)NC(=O)Nc2ccccc2F)cc1,4%,-2%
CCOc1ccc(S(=O)(=O)c2c(C(=O)c3ccc(CC)cc3)cnc3ccc(C)cc23)cc1,20µM*,-4%
Cc1nn2cc(-c3ccc(-c4ccccc4)cc3)nc2s1,13µM*,-1%
COc1cc(/C=C/c2nc(C#N)c(NCCc3ccccc3)o2)cc(OC)c1OC,?,9%
CSc1ncc2c(n1)-c1ccccc1N(Cc1ccccc1C)S2(=O)=O,-4%,3%
Cc1ccc(SCc2nnc(NC(=O)c3ccccc3)s2)cc1,10µM*,7%
Cc1cccc(CNC(=O)c2ccc(Cn3c(=O)c4cccn4c4cccnc43)cc2)c1,1%,-2%
CCc1ccc(C(=O)COC(=O)CNC(=O)CNC(=O)Cc2ccccc2)cc1,-12%,3%
